RGS4-Gao reg: human RGS4-Galphao interaction regulation; 220,000 compounds, 0.33% hits; binding response (% of control), % at 10 µM; Multiplexed bead flow cytometry, RGS4-Galphao binding; actives lie on both sides; AID 1415; in the data active = binding response below about 49% or above about 150%; inactive = in between;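 also: fluorescent Galphao activated with aluminum fluoride binding bead-coupled RGS4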
Target sequence (P09471 whole entry, looked up): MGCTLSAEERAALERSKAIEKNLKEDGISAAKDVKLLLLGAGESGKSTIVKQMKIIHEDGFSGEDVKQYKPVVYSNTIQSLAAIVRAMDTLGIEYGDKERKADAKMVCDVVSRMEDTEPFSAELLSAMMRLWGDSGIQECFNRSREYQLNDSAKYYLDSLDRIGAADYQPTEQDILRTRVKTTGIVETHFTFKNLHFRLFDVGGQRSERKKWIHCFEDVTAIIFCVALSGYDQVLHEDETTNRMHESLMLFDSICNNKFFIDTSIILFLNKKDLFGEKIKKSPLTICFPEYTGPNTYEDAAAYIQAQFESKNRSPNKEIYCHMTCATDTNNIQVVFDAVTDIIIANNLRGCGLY
RGS7-Gao: modulates binding of RGS7 to human Galphao. P09471. Multiplexed bead flow cytometry; actives lie on both sides. binding response (% of control), % at 10 µM. 220,000 compounds, 0.35% hits; in the data active = binding response below about 49% or above about 150%; inconclusive = no clear call, values can overlap the other calls; inactive = in between;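 also: fluorescent Galphao held in activated GDP-AlF4 state binding bead-coupled RGS7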
Avidin bead fluor: compound fluoresces at 488/530 nm on avidin beads; 220,000 compounds, 0.38% hits; compound fluorescence 488/530 nm, flow cytometry; stronger effect = higher value; fluorescence (KMESF) at 10 µM; in the data active = fluorescence above about 47
RGS16-Gao HTS: RGS16-Galphao interaction regulator (human) | O15492+P09471 | bead-based flow cytometry RGS16-Galphao binding, fluorescence; actives lie on both sides | binding response (% of control), % at 10 µM | 220,000 compounds, 0.38% hits; call rule not given here;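 also: Galphao activated by GDP with aluminum fluoride before binding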
GSH fluor: GSH bead compound fluorescence profile; AID 1776; 190,000 compounds, 0.25% hits; GSH beads flow cytometry, compound fluorescence 488/530 nm; stronger effect = higher value; fluorescence (KMESF) at 10 µM; in the data active = fluorescence above about 89;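 also: glutathione beads carrying GST-tagged Bcl family fusion proteins plus one bare bead set; values are compound well signal with DMSO vehicle wells as background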
RGS8-Gao reg: human RGS8-Galphao interaction regulation; 220,000 compounds, 0.34% hits; response (percent of control binding), % at 10 µM; multiplexed bead flow cytometry, RGS8-Galphao binding; actives lie on both sides; P09471; in the data active = response below about 60% or above about 140%; inactive = in between;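 also: Galphao activated as the GDP aluminium fluoride complex binding bead-coupled RGS8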
An asterisk follows results filed as active; ? = inconclusive; · = not tested or not shown. Most compounds without a hit are left out; they make up all but 1.2% or so of the library.

SMILES	RGS4-Gao reg	RGS7-Gao	Avidin bead fluor	RGS16-Gao HTS	GSH fluor	RGS8-Gao reg
Cc1nc2ccccc2n1CC(O)Cn1c(C(F)(F)F)nc2ccccc21 (stereo not drawn)	-28*	-8.4*	-3	-16*	11	7.0*
COC(=O)C1=C(C)OC(N)=C(C#N)C1c1cc(C)sc1C (stereo not drawn)	104	112	7	103	273*	108
CCOc1cccc(C(=O)Nc2cccc(-c3nnc(-c4ccccc4)o3)c2)c1	93	89	8	93	20	95
COc1ccccc1C/C(N)=N/OC(=O)c1ccco1	95	93	10	98	10	96
CN(C(=O)Nc1ccc(Cl)cc1Cl)C1CCCC1	97	96	8	95	18	95
O=C(O)c1ccc(Sc2nnc(-c3cccc(Br)c3)o2)c([N+](=O)[O-])c1	104	101	8	104	4	103
COc1cccc(C(=O)N2CCN(C3CCN(Cc4ccccc4)CC3)CC2)c1OC	106	?	8	102	·	102
Clc1cc(Sc2ccc(Br)cc2)nnc1-c1ccccc1	103	104	5	103	24	102
COC(=O)CSc1nsc(SCC(=O)OC)c1C#N	102	109	52*	102	10	101
CCOC(=O)/C(C#N)=C/Nc1ccccc1OC(F)(F)F	134	?	105*	91	·	95
Cc1cc2cc(CN(C(=O)C3CC3)C3CCCC3)c3nnnn3c2cc1C	103	137	61*	102	40	98
Cc1cccc(C)c1NC(=O)CS(=O)CC(=O)NCC1OCCc2ccccc21 (stereo not drawn)	97	108	14	106	21	95
Cc1cc(N2CCOCC2)c2c(N)c(C)cc(C)c2n1	106	148	61*	103	26	99
O=C(c1ccc(F)cc1)N1CCN(c2ncccn2)CC1	100	114	73*	100	13	99
CCOC(=O)C1=C(Cc2ccc(C)cc2)C(=O)c2ccccc2C1=O	87	79	3	58	226*	69
CC(=O)Nc1ccc(C2(O)COc3ccccc3O2)cc1 (stereo not drawn)	103	102	9	107	262*	100
O=C(NCc1cccnc1)C(=O)N/N=C/c1ccc([N+](=O)[O-])cc1	105	?	7	103	26	103
CCNC(=S)N(Cc1ccco1)Cc1cc2cc(OCC)ccc2[nH]c1=O	98	97	10	98	11	98
CC(C)CNc1cc(Cl)c(S(=O)(=O)NCC(C)C)cc1C(=O)O	109	135	85*	106	30	100
CC(=O)c1ccc(S(=O)(=O)N2Cc3ccccc3CC2C(=O)O)cc1 (stereo not drawn)	104	?	3	102	·	104
COC(=O)c1ccccc1NS(=O)(=O)c1ccc(F)cc1	99	101	22	104	29	100
CCCOC(=O)c1ccc(NC(=O)c2ccoc2C)cc1	98	106	51*	100	27	98
CCOC(=O)C1C(c2cccs2)NC(=O)N(C)C1(O)C(F)(F)F (stereo not drawn)	100	107	59*	94	10	98
Cc1ccc(CNC(=O)COC(=O)c2cnc(C)cn2)cc1	102	?	9	102	16	104
Cc1nc2sc(C(c3ccccc3)N3CCN(C(=O)c4ccco4)CC3)c(O)n2n1 (stereo not drawn)	101	103	7	102	71	102
SMILES	RGS4-Gao reg	RGS7-Gao	Avidin bead fluor	RGS16-Gao HTS	GSH fluor	RGS8-Gao reg
OC(CNCc1ccco1)Cn1c2ccccc2c2ccccc21 (stereo not drawn)	96	102	6	100	263*	105
CC(C)CC(NC(=O)c1ccc(Cl)cc1)C(=O)OCC(=O)c1ccc2c(c1)NC(=O)CO2 (stereo not drawn)	110	111	4	100	239*	108
Cc1ccc(C)c(C(=O)COC(=O)c2cc(Cl)nc3ccccc23)c1	96	95	1	91	5	96
CC(C)N1CCC(=NNC(=O)c2ccc(Br)o2)CC1	97	97	8	92	34	98
CC(=O)/C(CN1CCCCC1)=N\O	110	136	85*	103	13	101
CCOc1ccc(C(=O)Nc2ccccc2N2CCCC2)cc1	116	117	6	115	27	113
CCCn1c(SCC(=O)Nc2cccc(Cl)c2Cl)n[nH]c1=O	106	103	20	111	15	103
O=C(NCC(c1ccco1)N1CCCCC1)c1ccc2c(c1)S(=O)(=O)c1ccccc1C2=O (stereo not drawn)	103	102	25	111	7	103
COc1ccc2[nH]c(=O)c(CN(Cc3nnnn3Cc3ccc(F)cc3)CC3CCCO3)cc2c1 (stereo not drawn)	108	144	105*	104	12	100
COc1ccc(CNC(=O)CCC(=O)Nc2nnc(CC(C)C)s2)cc1	103	?	4	105	·	103
O=C(COc1ncnc2ccccc12)N1CCN(S(=O)(=O)c2ccc(Cl)cc2)CC1	98	102	9	102	264*	100
Cc1cc(C)c2cc(C(=O)Nc3ccccc3)[nH]c2c1	96	?	6	94	·	99
Cc1c(NS(C)(=O)=O)c(=O)n(-c2ccccc2)n1C	108	101	5	99	252*	112
CN(C)CCNC(=S)Nc1cccc(Cl)c1	22*	14*	-2	0.9*	19	12*
CC(Cc1cccnc1)NC(=O)c1ccccc1OC1CCN(S(C)(=O)=O)CC1 (stereo not drawn)	102	109	11	113	18	109
COC(=O)c1ccc(/C=C(\C#N)c2ccccn2)cc1	100	98	8	97	13	98

From PubChem BioAssay
